{"source": "PubChem BioAssay AID1159506", "about": "(National Center for Advancing Translational Sciences (NCATS), 2015)", "note": "Over roughly 59,000 sequences, the read-out has its median near -0.00055; the lowest 2% begin near -2. This excerpt belongs to a sample that is enriched for the lowest values.", "data": [{"test": "Identification of proteins required for the processing of the EWS-FLI1 nascent transcript;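 also: robust z of luciferase light less the median z of siRNAs with the same seed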", "settings": "TC32 Ewing sarcoma NR0B1-luc vs CMV-luc (EWS-FLI1 target promoter against control promoter), 48 h; screened at 20 nM (by protocol)", "experimental": "Ewing sarcoma (ES) cells depend on the EWS-FLI1 fusion transcription factor for cell survival. Using an assay of EWS-FLI1 activity and genome-wide siRNA screening we have identified proteins required for the processing of the EWS-FLI1 nascent transcript. Parallel genome-wide siRNA-mediated RNAi screens were conducted in Ewing sarcoma TC32 cell lines expressing a luciferase (luc) reporter protein driven by either the promoter of the EWS-FLI1 target gene NR0B1 (TC32-NR0B1-luc) or the CMV promoter (TC32-CMV-luc). Luciferase activity was assessed 48 hours post siRNA-transfection.\nTwenty microl of serum-free media containing Lipofectamine RNAiMax (0.05 microl) was added to wells containing siRNA (0.8 pmol). Lipid and siRNA were allowed to complex for 45 min at ambient temperature before addition of 600 cells in RPMI-1640, 20% FBS to yield final transfection mixtures containing 20 nM siRNA in RPMI-1640, 10% FBS. Luciferase expression was measured using OneGlo (Promega, Madison, WI). The genome-wide screening campaign was conducted using Ambion's human genome library version 4.1 (Ambion, Austin TX). This library targets approximately 21000 human genes, three siRNAs per gene. Each siRNA is arrayed in an individual well of a 384-well plate. Parallel transfections were conducted in TC32-NR0B1-luc and TC32-CMV-luc cell lines and luciferase expression (OneGlo, Promega) was assayed 48 h later on a PerkinElmer Envision 2104 Multilabel plate reader (PerkinElmer, Waltham, MA). Qiagen's AllStars Negative control was incorporated on all screening plates for normalization (16 wells per plate). Qiagen, Germantown, MDsiGL4 was incorporated as a positive transfection control (16 wells per plate) on all plates. […] The raw luciferase data for the NR0B1- and CMV-luc screens were normalized and z-score-MAD transformed using standard methods (Chung et al., 2008). The miRNA-like seed sequence of every siRNA was determined and the median z-score for all siRNA sequences with the same seed sequence was calculated. This z-score was subtracted from the z-score associated with each siRNA with that seed sequence to generate a seed-adjusted z-score value (Z) that was used when the results for the three siRNAs corresponding to each gene were compared (Marine et al., 2012)", "values": [{"sequence": "AGUGGGAUAAGGGCUCUGA against TMEM132A", "seed-corrected z-score": -5.72}, {"sequence": "AGCAGGAUAAAAACGAUCU against TMC4", "seed-corrected z-score": 0.756}, {"sequence": "UGUAGUCACACCAGAGAGG against FAM180B", "seed-corrected z-score": -2.49}, {"sequence": "UCAGGGCACAGCUAUAAGG against CPAMD8", "seed-corrected z-score": 0.0569}, {"sequence": "AAAGCUAUUAUCAUGUAGG against SLC35B3", "seed-corrected z-score": 0.789}, {"sequence": "UCUGGGUUGAGGUCUACGA against LGALSL", "seed-corrected z-score": 1.22}, {"sequence": "UUAUAGUAUGCAGGAAUGG against FAM150B", "seed-corrected z-score": -1.67}, {"sequence": "UGCUGUUAGUUUGUGAUGC against LOC729254", "seed-corrected z-score": 0.247}, {"sequence": "UUCAGGACGAUCUUGACAG against CHRDL2", "seed-corrected z-score": -0.237}, {"sequence": "UACGUCAAACGGAACUUCC against LRPPRC", "seed-corrected z-score": -0.194}, {"sequence": "UCACGGUCAACAAAGUAGG against BRINP1", "seed-corrected z-score": -2.87}, {"sequence": "UAAUGUACUUGAUCGCAGC against ASCL3", "seed-corrected z-score": -1.12}, {"sequence": "UGAACUAUUGGAAUGUCUC against SEC11C", "seed-corrected z-score": 0.165}, {"sequence": "UAUGAGUCCACAAUUGAUC against TMEM19", "seed-corrected z-score": -11}, {"sequence": "AUAUCUAUAAUACCCUCCG against APIP", "seed-corrected z-score": 0.416}, {"sequence": "UGUCGUUCAAGGGUCUUCC against IFNE", "seed-corrected z-score": -0.372}, {"sequence": "UUAAACUCAGGCUUUGGUC against HABP4", "seed-corrected z-score": -1.03}, {"sequence": "UCGUCUAUUGAUGAUGUCG against AQR", "seed-corrected z-score": -2.1}, {"sequence": "UUUAUUAUGAUCUUCCGAG against PIP", "seed-corrected z-score": 0.162}, {"sequence": "UCGUUGCUCAGCAUCAAUC against SBNO1", "seed-corrected z-score": -0.827}, {"sequence": "UUCAUACUGAAGAUUUUCC against ZNF157", "seed-corrected z-score": -0.0023}, {"sequence": "UUUCGAAUUAACGCAACUG against HECTD1", "seed-corrected z-score": 0.00197}, {"sequence": "AUACCGAAAACCUUCGCCC against ABCA3", "seed-corrected z-score": 0.623}, {"sequence": "UCUAGAUCAUGAAUGCUCC against ZNF25", "seed-corrected z-score": 1.08}, {"sequence": "UCAUUAGUAAUAUCGUCGG against HSP90AA1", "seed-corrected z-score": -0.64}, {"sequence": "AAAGAUCAAAUCUGAUUCC against MRPL19", "seed-corrected z-score": -0.8}, {"sequence": "ACUAGUACUGGGAAGGUCC against CDKN1C", "seed-corrected z-score": -2.28}, {"sequence": "AAUCUUCAAACAGCCGCUC against CHRNA3", "seed-corrected z-score": -2.52}, {"sequence": "UCCAUGACAAUGUCCACUC against VAT1", "seed-corrected z-score": -0.662}, {"sequence": "UCCAGUUCUCCGGUGAUCU against SYNE3", "seed-corrected z-score": 0.481}, {"sequence": "UGUUGAGUAAGGAGGGACC against HSPB8", "seed-corrected z-score": -0.073}, {"sequence": "UUAAUUCCCGUGCCCUUGG against PON2", "seed-corrected z-score": -3.2}, {"sequence": "UUGGGUCCGACAGUGAAGA against FAAP20", "seed-corrected z-score": 0.502}, {"sequence": "UAGAGGCACCGAGUCAACG against DBF4B", "seed-corrected z-score": 0.153}, {"sequence": "UUUGAGCUUUCCUUAUUCC against CEP97", "seed-corrected z-score": 0.381}, {"sequence": "AUCGGUAUAGUUGAUGCAC against SCN10A", "seed-corrected z-score": 0.0881}, {"sequence": "UUCCCUUUCACGUCCAUGU against WFIKKN2", "seed-corrected z-score": -0.0396}]}]}
